Assay results published in PubChem BioAssay.
Calls of active or inactive are those of the source.

Key:
[1] = target: Albumin (Bos taurus) (UniProt P02769); assay: bovine serum albumin binders on microarray, profiling panel, artefact control for SMM control protein annotation, biochemical, small-molecule microarray, Alexa647 label, 635/667 nm fluorescence (AID 1118); details: BSA-A647 binding, fluorescence 635 nm, higher = more signal;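 also: score merges 667 nm emission intensity and signal-to-noise per printed compound spot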
Chain of Albumin (Bos taurus) (P02769 whole entry, looked up): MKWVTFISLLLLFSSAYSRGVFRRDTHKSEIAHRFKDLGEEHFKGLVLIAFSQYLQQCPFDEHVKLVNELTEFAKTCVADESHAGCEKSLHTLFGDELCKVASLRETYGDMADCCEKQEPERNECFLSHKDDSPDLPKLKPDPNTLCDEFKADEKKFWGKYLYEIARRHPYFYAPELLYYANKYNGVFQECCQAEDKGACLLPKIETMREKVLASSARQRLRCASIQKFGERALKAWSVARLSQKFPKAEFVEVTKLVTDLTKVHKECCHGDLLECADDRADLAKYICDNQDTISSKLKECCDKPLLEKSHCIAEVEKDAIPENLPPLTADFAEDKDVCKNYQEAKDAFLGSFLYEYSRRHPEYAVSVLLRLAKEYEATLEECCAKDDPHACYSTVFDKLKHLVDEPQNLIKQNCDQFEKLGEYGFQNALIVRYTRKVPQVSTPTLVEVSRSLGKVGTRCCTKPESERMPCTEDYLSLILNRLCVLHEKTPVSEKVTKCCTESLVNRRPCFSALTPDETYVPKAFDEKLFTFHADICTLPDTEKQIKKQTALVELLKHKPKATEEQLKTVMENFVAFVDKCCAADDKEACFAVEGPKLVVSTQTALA

[2] = small-molecule microarray binders of probe aXIP, primary screen, biochemical, NeuroSMM set, 635/667 nm fluorescence (AID 1119); details: higher = more signal, called active from +8 up or from −8 down;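 also: probe is the protein aXip251-270 applied at 1 µg/mL to compound-printed slides; binding of probe to printed compounds measured as 667 nm fluorescence plus signal to noise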
[3] = small-molecule binders of probe aNOTCH3, primary screen, biochemical, small-molecule microarray, 635/667 nm fluorescence (AID 1120); details: higher = more signal;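 also: probe is a biotin-tagged antibody raised against NOTCH3 rather than NOTCH3 protein; score merges spot fluorescence near 667 nm with spot signal to noise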
[4] = small-molecule binders of probe aNOTCH2, primary screen, biochemical, small-molecule microarray, 635/667 nm fluorescence (AID 1121); details: higher = more signal;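 also: score merges feature fluorescence read at 667 nm with its signal to noise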
[5] = target: Carbonic anhydrase 2 (Homo sapiens) (UniProt P00918); assay: CAII small-molecule binders, profiling panel, biochemical, small-molecule microarray, Alexa647-labelled CAII (AID 1122); details: CAII-A647 binding fluorescence, higher = more signal
[6] = COS7 lysate on small-molecule microarray, probe aHis, 635 nm (AID 1123); details: COS7 cell lysate, fluorescence, higher = more signal;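 also: z-score combines 667nm fluorescence intensity with signal-to-noise per printed compound spot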
[7] = compound binding in COS7 lysate, probe aLAP1, primary screen, cell lysate, small-molecule microarray (AID 1124); details: probe aLAP1, fluorescence, higher = more signal;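 also: lysate comes from COS7 cells expressing LAP1 and is applied at 0.3 µg/mL; score merges spot fluorescence near 667 nm with signal-to-noise over triplicate slides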
[8] = system: Sam68 (KHDRBS1); assay: Sam68 small-molecule binders, primary screen, biochemical, small-molecule microarray, 635 nm fluorescence (AID 1125); details: small-molecule microarray binding, higher = more signal;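 also: score merges 667 nm channel intensity with signal to noise over triplicate slides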
[9] = system: Chordin-like protein 2 (CHRDL2); assay: CHRDL2 small-molecule binders, primary screen, biochemical, small-molecule microarray, 635 nm fluorescence (AID 1126); details: small-molecule microarray binding, fluorescence 635 nm; higher = more signal;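 also: printed compound slides probed with Chrdl2 protein at 4 µg/mL for 1 h at 4 C; score merges 667 nm emission intensity with signal to noise over three replicate slides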
[10] = target: Concanavalin-A (Canavalia ensiformis) (UniProt P02866); assay: ConA small-molecule binders, primary screen, artefact control for SMM control protein annotation, biochemical, small-molecule microarray, Alexa647 label, 635 nm (AID 1127); details: ConA-A647 binding fluorescence, higher = more signal;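 also: z combines 667 nm emission intensity with signal-to-noise across three replicate slides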
Chain of Concanavalin-A (Canavalia ensiformis) (P02866 whole entry, looked up): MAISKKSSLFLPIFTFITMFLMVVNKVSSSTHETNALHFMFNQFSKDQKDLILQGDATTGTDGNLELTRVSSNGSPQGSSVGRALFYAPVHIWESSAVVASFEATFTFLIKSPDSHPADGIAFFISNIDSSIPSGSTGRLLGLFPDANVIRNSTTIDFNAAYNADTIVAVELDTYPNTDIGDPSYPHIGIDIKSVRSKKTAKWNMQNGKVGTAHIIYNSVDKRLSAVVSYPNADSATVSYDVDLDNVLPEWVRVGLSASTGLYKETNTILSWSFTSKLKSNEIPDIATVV

[11] = anti-His antibody binders, primary screen, artefact control for SMM control protein annotation, biochemical, small-molecule microarray, 635 nm fluorescence (AID 1128); details: anti-His Alexa647 antibody binding, higher = more signal;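 also: score merges feature fluorescence with signal-to-noise for each printed compound spot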
[12] = system: Human papillomavirus type 1a E7 protein (residues 1-88); assay: HPV1a E7 small-molecule binders, primary screen, biochemical, small-molecule microarray, residues 1-88, 635 nm (AID 1129); details: small-molecule microarray binding, fluorescence 635 nm; higher = more signal
[13] = target: Focal adhesion kinase 1 (Homo sapiens) (UniProt Q05397); assay: small-molecule microarray binders of FAK, primary screen, biochemical, 635/667 nm fluorescence, BSA, DTT (AID 1130); details: PTK2 binding, 635 nm fluorescence, higher = more signal;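 also: composite of spot emission at 667 nm and signal to noise over triplicate slides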
Chain of Focal adhesion kinase 1 (Homo sapiens) (Q05397 whole entry, looked up): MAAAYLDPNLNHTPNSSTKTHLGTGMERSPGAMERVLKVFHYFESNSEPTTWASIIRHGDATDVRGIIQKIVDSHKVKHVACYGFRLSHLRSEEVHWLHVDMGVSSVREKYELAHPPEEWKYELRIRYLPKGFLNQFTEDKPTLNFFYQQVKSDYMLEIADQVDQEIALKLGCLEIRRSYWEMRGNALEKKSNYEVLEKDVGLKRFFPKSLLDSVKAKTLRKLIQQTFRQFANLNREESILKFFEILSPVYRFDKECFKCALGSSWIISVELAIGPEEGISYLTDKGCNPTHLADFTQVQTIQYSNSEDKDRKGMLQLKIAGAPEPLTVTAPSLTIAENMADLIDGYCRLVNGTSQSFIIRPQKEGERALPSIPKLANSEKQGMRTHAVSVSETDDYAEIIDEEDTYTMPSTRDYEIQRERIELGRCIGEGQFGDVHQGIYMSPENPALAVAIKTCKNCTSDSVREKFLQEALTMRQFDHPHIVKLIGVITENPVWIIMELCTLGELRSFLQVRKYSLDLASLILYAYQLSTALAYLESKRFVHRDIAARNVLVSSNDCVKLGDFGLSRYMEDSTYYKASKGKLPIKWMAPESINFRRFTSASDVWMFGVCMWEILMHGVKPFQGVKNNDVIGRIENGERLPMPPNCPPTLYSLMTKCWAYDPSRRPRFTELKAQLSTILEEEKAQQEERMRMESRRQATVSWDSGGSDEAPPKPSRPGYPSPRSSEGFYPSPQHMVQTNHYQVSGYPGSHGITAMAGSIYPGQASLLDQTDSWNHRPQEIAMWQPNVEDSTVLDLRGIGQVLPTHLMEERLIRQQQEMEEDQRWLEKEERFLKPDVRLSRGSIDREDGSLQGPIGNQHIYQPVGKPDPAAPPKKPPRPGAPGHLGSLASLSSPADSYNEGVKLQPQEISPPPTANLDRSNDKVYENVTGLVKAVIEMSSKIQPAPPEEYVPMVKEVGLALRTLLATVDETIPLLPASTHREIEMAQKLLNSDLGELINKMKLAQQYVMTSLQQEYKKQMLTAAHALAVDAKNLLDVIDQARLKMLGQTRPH

[14] = system: Fibrinogen (Alexa647-labelled); assay: fibrinogen binders on compound microarrays, profiling panel, artefact control for SMM control-protein annotation, biochemical, small-molecule microarray, 635/667 nm fluorescence (AID 1131); details: fibrinogen-A647 binding fluorescence, higher = more signal;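 also: z-score merges 667 nm fluorescence with per-spot signal-to-noise over triplicate slides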
[15] = target: Follistatin (Homo sapiens) (UniProt P19883); assay: follistatin binders on small-molecule microarrays, primary screen, biochemical, small-molecule microarray, 635/667 nm fluorescence (AID 1132); details: FST binding, 635 nm fluorescence, higher = more signal
Chain of Follistatin (Homo sapiens) (P19883 whole entry, looked up): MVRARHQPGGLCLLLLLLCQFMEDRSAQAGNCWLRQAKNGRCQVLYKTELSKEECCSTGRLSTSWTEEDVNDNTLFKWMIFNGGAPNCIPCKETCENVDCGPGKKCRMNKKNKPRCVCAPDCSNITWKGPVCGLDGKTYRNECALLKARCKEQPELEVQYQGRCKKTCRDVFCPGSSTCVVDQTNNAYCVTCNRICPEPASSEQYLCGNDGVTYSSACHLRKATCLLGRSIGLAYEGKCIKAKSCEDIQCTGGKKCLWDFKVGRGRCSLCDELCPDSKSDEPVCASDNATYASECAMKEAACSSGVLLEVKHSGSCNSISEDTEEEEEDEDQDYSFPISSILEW

[16] = target: Fibroblast growth factor 2 (Homo sapiens) (UniProt P09038); assay: FGF2 binders on small-molecule microarrays, primary screen, biochemical, small-molecule microarray, 635/667 nm fluorescence (AID 1133); details: small-molecule microarray binding, FGF2, fluorescence 635/667; higher = more signal
Chain of Fibroblast growth factor 2 (Homo sapiens) (P09038 whole entry, looked up): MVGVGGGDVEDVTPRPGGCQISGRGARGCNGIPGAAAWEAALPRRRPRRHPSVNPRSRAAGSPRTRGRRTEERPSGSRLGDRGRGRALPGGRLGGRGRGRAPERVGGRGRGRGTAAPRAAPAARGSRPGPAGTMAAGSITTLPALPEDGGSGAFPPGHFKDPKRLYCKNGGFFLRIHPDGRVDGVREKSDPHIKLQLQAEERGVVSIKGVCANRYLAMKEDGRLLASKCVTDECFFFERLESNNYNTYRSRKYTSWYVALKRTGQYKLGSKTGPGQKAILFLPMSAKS

[17] = mitochondrial membrane potential change in A549 cells, profiling panel, cell-based, JC-1 fluorescence, basal, 24 h, 100 nL (AID 1138); details: higher = more signal;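 also: A549 lung adenocarcinoma cells under basal conditions with no added stimulus; test concentration not given here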
[18] = system: Lefty1; assay: Lefty1 binders on small-molecule microarrays, primary screen, biochemical, small-molecule microarray, 635/667 nm fluorescence (AID 1139); details: small-molecule microarray binding, fluorescence 635/667; higher = more signal
[19] = system: wheat germ agglutinin (Triticum aestivum), Alexa647-labelled; assay: wheat germ agglutinin binders on compound microarrays, profiling panel, artefact control for SMM control-protein annotation, biochemical, small-molecule microarray, 635/667 nm fluorescence (AID 1140); details: WGA-A647 binding, 635 nm fluorescence, higher = more signal;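 also: score merges 667 nm feature emission with signal to noise over triplicate slides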
[20] = target: Luciferin 4-monooxygenase (Photinus pyralis) (UniProt P08659); assay: firefly luciferase enzyme inhibitors, primary screen, biochemical, luminescence, purified enzyme, 2006 set (AID 1141); details: SteadyGlo luminescence, 30 min, higher = more signal, called active from +8 up or from −8 down;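 also: cell-free assay with purified firefly luciferase at 100 ng per well in PBS; test concentration not given here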
Chain of Luciferin 4-monooxygenase (Photinus pyralis) (P08659 whole entry, looked up): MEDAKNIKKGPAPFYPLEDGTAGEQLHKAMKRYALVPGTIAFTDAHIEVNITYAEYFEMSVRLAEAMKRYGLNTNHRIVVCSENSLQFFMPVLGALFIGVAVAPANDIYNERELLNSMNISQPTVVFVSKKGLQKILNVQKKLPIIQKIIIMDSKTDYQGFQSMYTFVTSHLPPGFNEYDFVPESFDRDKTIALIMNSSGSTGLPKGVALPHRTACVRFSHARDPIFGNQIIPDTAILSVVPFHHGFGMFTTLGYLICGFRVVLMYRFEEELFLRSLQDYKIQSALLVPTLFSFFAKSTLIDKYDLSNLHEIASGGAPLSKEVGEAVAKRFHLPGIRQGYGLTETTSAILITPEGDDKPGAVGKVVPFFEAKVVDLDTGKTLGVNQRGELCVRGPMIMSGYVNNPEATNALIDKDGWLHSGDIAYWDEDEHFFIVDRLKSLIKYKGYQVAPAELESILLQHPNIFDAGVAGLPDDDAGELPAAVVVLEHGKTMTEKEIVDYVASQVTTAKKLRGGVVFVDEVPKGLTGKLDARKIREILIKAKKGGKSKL

Compound	composite z-score [1]	composite Z-score [2]	composite z-score [3]	composite z-score [4]	composite z-score [5]	composite z-score [6]	composite z-score [7]	composite z-score [8]	composite z-score [9]	composite z-score [10]	composite z-score [11]	composite z-score [12]	composite z-score [13]	composite z-score [14]	composite z-score [15]	composite z-score [16]	z-score [17]	composite z-score [18]	composite z-score [19]	z-score [20]
[N-]=[N+]=NCc1ccccc1[C@H]1OC(c2ccc(OCCCO)cc2)=N[C@@]1(CCS(=O)(=O)c1ccccc1)C(=O)O	0.952	0.177 (inactive)	0.212	-0.118	0.754	2.12	0.0621	0.367	-0.692	0.399	0.583	0.667	0.476	1.03	0.0192	-0.119	-0.959	-0.182	0.169	-6.31 (inactive)
O=C(CS)NCCCCCCNC(=O)[C@H]1C[C@H]2C(=O)NCC(=O)N2[C@H]1c1cccc(OCCO)c1	-0.509	0.54 (inactive)	0.191	-0.0995	0.458	1.37	0.122	0.221	0.283	0.966	1.64	0.245	0.128	0.65	1.35	1.56	-0.698	0.47	-0.152	0.057 (inactive)
COc1cc2c(cc1O)C(C)N(Cc1sc3ccccc3c1Cl)CC2 (stereo not given)	1.01	-0.768 (inactive)	-0.014	-0.0158	0.937	0.477	-0.181	-1.44	-1.9	-1.53	-0.119	-1.14	-0.439	-2.68	-0.678	-1.11	0.218	-1.44	0.358	1.39 (inactive)
CC(C)N1CC=CC23O[C@@H]4/C=C\CCCOC(=O)C4[C@H]2C(=O)N(C(C)CO)[C@@H]3C1=O (stereo not given in full)	-0.446	0.0835 (inactive)	-0.24	-0.177	0.913	0.17	-0.443	-0.222	-0.956	-0.313	-0.201	-0.829	-0.246	-1.91	-0.755	-1.31	0.0728	-0.246	0.33	0.281 (inactive)
CN(C)CCCCCCNC(=O)[C@@H]1C[C@@H]2C(=O)N[C@@H](CCCC[N+](C)(C)C)C(=O)N2[C@@H]1c1cccc(OCCO)c1	0.792	1.88 (inactive)	-0.155	-0.0495	0.321	0.617	0.98	-0.311	-0.0783	0.566	2.34	0.13	-0.159	0.104	0.704	0.645	0.417	-0.601	0.853	-2.44 (inactive)
C=CCNC(=O)[C@@H]1[C@H]2C(=O)O[C@H](c3ccccc3)[C@H](c3ccccc3)N2[C@H](c2ccc(OCCO)cc2)[C@@]12C(=O)Nc1ccc(C#CCNC(N)=O)cc12	0.567	0.0324 (inactive)	-0.076	-0.13	0.336	0.813	0.268	1.33	-0.822	0.6	0.156	-0.0352	0.0378	0.75	0.593	-0.187	-0.844	-0.0354	0.671	-0.851 (inactive)
COCCOC(=O)N1C(=O)[C@@]2(c3cc(C#CCNC(N)=O)ccc31)[C@H](C(N)=O)[C@H]1C(=O)O[C@H](c3ccccc3)[C@H](c3ccccc3)N1[C@@H]2c1ccc(O)cc1	-0.153	0.003 (inactive)	0.153	0.234	0.606	0.609	-0.545	-0.148	0.267	-0.267	1.78	-0.767	-0.284	-0.424	0.994	0.287	0.222	0.115	-0.113	-2.19 (inactive)
CN1C(=O)C2C=CC(C(O)COCc3ccccc3)N(Nc3ccc([N+](=O)[O-])cc3[N+](=O)[O-])C2C1=O (stereo not given)	0.186	0.215 (inactive)	0.0596	0.046	0.368	1.49	0.578	0.447	-0.693	-0.445	-1.08	1.08	0.903	-0.428	-0.232	0.41	1.89	-0.798	0.333	-1.05 (inactive)
